Several values for one entry are separate records, joined by “and”; a condition that tells them apart may be missing. Equal values may be shown once. Activity calls are given as the source filed them.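 How the source made its calls, unless noted: active means thallium flux through the channel raised or lowered by more than 3 SD from vehicle-only wells, actives on both sides; inactive means the rest.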
Tests used:
[1] = P. berghei load reduction in hepatocytes – cell-based, HepG2, luciferase luminescence, HepG2 viability, primary screen (AID 624349; in the data active means parasite load remaining mostly below about 12%, no sharp cut-off; inactive means mostly above about 10%;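 further: 100% = mean of DMSO negative control wells on the same plate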); conditions: P. berghei liver stage in HepG2, luciferase luminescence, concentration not given here; parasite load remaining: stronger effect = lower value; viability: measured here: HepG2 viability without parasites
[2] = signal quenchers or enhancers, Cy5 substrate/SSB – biochemical, NIH Clinical Collection, E. coli SSB, artefact control for HCV NS3 helicase inhibitor project (AID 743268; call rule not given here); conditions: Cy5-oligo bound E. coli SSB, fluorescence interference
[3] = tested on: Hepatitis C virus NS3 helicase; experiment: blockers of NS3h binding to DNA – biochemical, fluorescence polarization, NIH Clinical Collection, primary screen (AID 743270; call rule not given here); conditions: NS3 helicase binding to Cy5-dT15 DNA, stronger effect = higher value, concentration not given here
[4] = target: Single-stranded DNA-binding protein (Escherichia coli (strain K12)) (UniProt P0AGE0); experiment: SSB-ssDNA binding inhibitors – biochemical, fluorescence polarization, NIH Clinical Collection, counter-screen for HCV NS3 helicase inhibitor project (AID 743271; in the data active means inhibition above about 28%); conditions: E. coli SSB-DNA binding, stronger effect = higher value, concentration not given here
[5] = compounds distorting NS3 helicase fluorescence signal – biochemical, NIH Clinical Collection, artefact control for HCV NS3 helicase inhibitor project (AID 743272; call rule not given here;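 further: HCV NS3 helicase with a Cy5 labelled single stranded DNA probe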); conditions: fluorescence interference counterscreen, HCV NS3 helicase assay; stronger effect = lower value
[6] = modulation of C. elegans fzo-1 (AID 1259413; call rule not given here;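 further: fzo-1 mutant C. elegans worms in liquid wells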); conditions: C. elegans fzo-1 modulator screen, mean read-out; stronger effect = higher value
[7] = viability loss with induced miR-34 in A549 – imaging, A549 dox-inducible miR-34, nuclei and caspase counts, primary screen (AID 1347080;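 active means compounds whose cell count with miR-34 switched on is under 0.7 times the count with it off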); conditions: A549 miR-34 inducible, Hoechst nuclei count, 48 h
[8] = MELAS cybrid and Rieske KO viability enhancers – cell-based, MELAS cybrids, Rieske KO mouse fibroblasts, CellTiter-Glo, primary screen (AID 1508586;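 active means mean z-score across replicates of 1.96 or higher in either the MELAS or the Rieske mutant cell line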;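 further: z relative to plate mean and SD of compound and empty wells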); conditions: low glucose
[9] = tested on: F380Y; experiment: BK channel mutant inhibitors and activators – cell-based, U2OS BacMam, thallium flux, beta subunits, selectivity assay, profiling panel (AID 1259406); conditions: U2OS BacMam BK variants, at 30 µM;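 further: initial slope of Thallos dye fluorescence rise after thallium is added; log ratio against the mean of 0.3% DMSO vehicle wells on the same plate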
[10] = tested on: F380Y/beta1; experiment: as above; conditions: U2OS BacMam BK variants, at 30 µM
[11] = tested on: F380Y/beta2Delta; experiment: as above; conditions: U2OS BacMam BK variants, at 30 µM
[12] = tested on: F380Y/beta4; experiment: as above; conditions: U2OS BacMam BK variants, at 30 µM
[13] = target: Calcium-activated potassium channel subunit alpha-1 (Homo sapiens) + Leucine-rich repeat-containing protein 26 (Homo sapiens) (UniProt Q12791+Q2I0M4); experiment: as above; conditions: U2OS BacMam BK variants, F380Y/Slo1WT/gamma1, at 30 µM
Calcium-activated potassium channel subunit alpha-1 (Homo sapiens) + Leucine-rich repeat-containing protein 26 (Homo sapiens), sequence (Q2I0M4 whole entry, looked up, one chain of several): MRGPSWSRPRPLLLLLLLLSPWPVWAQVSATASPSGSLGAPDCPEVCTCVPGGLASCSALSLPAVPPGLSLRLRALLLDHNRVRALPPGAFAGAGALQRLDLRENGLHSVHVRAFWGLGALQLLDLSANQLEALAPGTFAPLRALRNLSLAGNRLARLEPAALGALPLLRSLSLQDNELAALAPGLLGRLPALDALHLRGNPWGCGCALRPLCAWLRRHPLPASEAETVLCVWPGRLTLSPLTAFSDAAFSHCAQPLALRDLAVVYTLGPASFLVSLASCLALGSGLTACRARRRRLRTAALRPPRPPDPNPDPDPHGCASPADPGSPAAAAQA

[14] = tested on: R275C; experiment: as above; conditions: U2OS BacMam BK variants, at 30 µM
[15] = tested on: R275C/beta1; experiment: as above; conditions: U2OS BacMam BK variants, at 30 µM
[16] = tested on: R275C/beta2Delta; experiment: as above; conditions: U2OS BacMam BK variants, at 30 µM
[17] = tested on: R275C/beta4; experiment: as above; conditions: U2OS BacMam BK variants, at 30 µM
[18] = tested on: R275C/Slo1WT/beta2; experiment: as above; conditions: U2OS BacMam BK variants, at 30 µM
[19] = stronger effect = lower value, cell number ratio, induced over uninduced
[20] = measured here: relative caspase fold change +Dox/-Dox
[21] = measured here: total cells with miR-34 induction, stronger effect = lower value
[22] = measured here: total cells without miR-34 induction

For `O=C1C(c2c(O)[nH]c3ccccc23)=Nc2ccccc21`, which parasite load remaining [1] is on record?
Its parasite load remaining is 27.8% (inactive).

What about the viability [1] of the same compound?
The viability was 67.8%.

What about the fluorescence ratio [2] of the same compound?
Its fluorescence ratio is 1.08 (inactive).

What about the inhibition [3] of the same compound?
The inhibition was 26.5% (active).

And the inhibition [4]?
The inhibition was 18.4% (inactive).

What about the fluorescence ratio [5] of the same compound?
The fluorescence ratio was 1.13 (inactive).

And the mean signal [6]?
The mean signal was 275 (inactive).

What about the fold change [7, 19] of the same compound?
Its fold change is 0.964 (inactive) and 0.92 (inactive) and 0.909 (inactive).

What about the fold change [7, 20] of the same compound?
The fold change was 1.03 and 0.816 and 0.7.

What about the cell count [7, 21] of the same compound?
Its cell count is 8910 and 4890 and 7650.

What about the cell count [7, 22] of the same compound?
Its cell count is 9240 and 5320 and 8410.

What about the z-score ([8]; MELAS cybrid survival, CellTiter-Glo 48 h, stronger effect = higher value) of the same compound?
The z-score was -0.237 (inactive).

And the z-score ([8]; Rieske KO mouse fibroblast survival, CellTiter-Glo 72 h)?
Its z-score is -0.638.

And the log fold change Tl+ flux [9]?
The log fold change Tl+ flux was 0.00735 (inactive).

And the log fold change Tl+ flux [10]?
The log fold change Tl+ flux was 0.00413 (inactive).

What about the log fold change Tl+ flux [11] of the same compound?
The log fold change Tl+ flux was -0.012 (inactive).

What about the log fold change Tl+ flux [12] of the same compound?
Its log fold change Tl+ flux is 0.0357 (inactive).

What about the log fold change Tl+ flux [13] of the same compound?
The log fold change Tl+ flux was -0.019 (inactive).

And the log fold change Tl+ flux [14]?
The log fold change Tl+ flux was 0.0422 (inactive).

And the log fold change Tl+ flux [15]?
Its log fold change Tl+ flux is 0.013 (inactive).

What about the log fold change Tl+ flux [16] of the same compound?
Its log fold change Tl+ flux is -0.00188 (inactive).

And the log fold change Tl+ flux [17]?
Its log fold change Tl+ flux is 0.0134 (inactive).

What about the log fold change Tl+ flux [18] of the same compound?
Its log fold change Tl+ flux is 0.0591 (inactive).

Which results are given for `CCOC(=O)[C@@H](CCc1ccccc1)N[C@@H](C)C(=O)N1CCC[C@H]1C(=O)O`?
parasite load remaining [1]: 41.4% (inactive); viability [1]: 126%; fluorescence ratio [2]: 1.05 (inactive); inhibition [3]: -10.4% (inactive); inhibition [4]: -0.48% (inactive); fluorescence ratio [5]: 1 (inactive); mean signal [6]: 237 (inactive); fold change [7, 19]: 0.958 (inactive); fold change [7, 20]: 0.517; cell count [7, 21]: 11000; cell count [7, 22]: 11500; log fold change Tl+ flux [9]: 0.0242 (inactive); log fold change Tl+ flux [10]: 0.0697 (inactive); log fold change Tl+ flux [11]: 0.00383 (inactive); log fold change Tl+ flux [12]: 0.0422 (inactive); log fold change Tl+ flux [13]: 0.023 (inactive); log fold change Tl+ flux [14]: 0.0223 (inactive); log fold change Tl+ flux [15]: -0.00857 (inactive); log fold change Tl+ flux [16]: -0.00135 (inactive); log fold change Tl+ flux [17]: -0.0226 (inactive); log fold change Tl+ flux [18]: -0.0503 (inactive)

With `CCOC(=O)CCC(=O)OC1C(OC2C(C)C(OC3CC(C)(OC)C(O)C(C)O3)C(C)C(=O)OC(CC)C(C)(O)C(O)C(C)C(=O)C(C)CC2(C)O)OC(C)CC1N(C)C` (stereo unspecified) as the compound, how does the parasite load remaining [1] read?
Its parasite load remaining is 56% (inactive).

What about the viability [1] of the same compound?
The viability was 94.7%.

What about the fluorescence ratio [2] of the same compound?
The fluorescence ratio was 1.07 (inactive).

What about the inhibition [3] of the same compound?
Its inhibition is 0.45% (inactive).

What about the inhibition [4] of the same compound?
Its inhibition is 0.29% (inactive).

What about the fluorescence ratio [5] of the same compound?
The fluorescence ratio was 0.98 (inactive).

What about the mean signal [6] of the same compound?
The mean signal was 242 (inactive).

And the fold change [7, 19]?
Its fold change is 0.96 (inactive).

And the fold change [7, 20]?
Its fold change is 1.93.

And the cell count [7, 21]?
Its cell count is 10400.

What about the cell count [7, 22] of the same compound?
The cell count was 10900.

What about the log fold change Tl+ flux [9] of the same compound?
Its log fold change Tl+ flux is -0.00772 (inactive).

And the log fold change Tl+ flux [10]?
Its log fold change Tl+ flux is 0.06 (inactive).

And the log fold change Tl+ flux [11]?
The log fold change Tl+ flux was -0.0119 (inactive).

And the log fold change Tl+ flux [12]?
Its log fold change Tl+ flux is -0.0302 (inactive).

What about the log fold change Tl+ flux [13] of the same compound?
The log fold change Tl+ flux was -0.0035 (inactive).

What about the log fold change Tl+ flux [14] of the same compound?
Its log fold change Tl+ flux is -0.135 (active).

What about the log fold change Tl+ flux [15] of the same compound?
The log fold change Tl+ flux was 0.019 (inactive).

And the log fold change Tl+ flux [16]?
Its log fold change Tl+ flux is -0.0301 (inactive).

What about the log fold change Tl+ flux [17] of the same compound?
Its log fold change Tl+ flux is -0.00612 (inactive).

And the log fold change Tl+ flux [18]?
The log fold change Tl+ flux was 0.000174 (inactive).

With `CC1CC2C3CCC4=CC(=O)C=CC4(C)C3(F)C(O)CC2(C)C1(O)C(=O)CO` (stereo unspecified) as the compound, how does the parasite load remaining [1] read?
Its parasite load remaining is 69.5% (inactive).

What about the viability [1] of the same compound?
Its viability is 108%.

What about the fluorescence ratio [2] of the same compound?
Its fluorescence ratio is 0.1 (active).

And the inhibition [3]?
Its inhibition is -0.45% (inactive).

And the inhibition [4]?
Its inhibition is 1.81% (inactive).

What about the fluorescence ratio [5] of the same compound?
The fluorescence ratio was 1.04 (inactive).

And the mean signal [6]?
Its mean signal is 266 (inactive).

What about the fold change [7, 19] of the same compound?
The fold change was 0.928 (inactive).

And the fold change [7, 20]?
The fold change was 0.945.

What about the cell count [7, 21] of the same compound?
The cell count was 8000.

What about the cell count [7, 22] of the same compound?
Its cell count is 8620.

And the log fold change Tl+ flux [9]?
Its log fold change Tl+ flux is -0.000812 (inactive).

What about the log fold change Tl+ flux [10] of the same compound?
The log fold change Tl+ flux was 0.043 (inactive).

And the log fold change Tl+ flux [11]?
The log fold change Tl+ flux was 0.0297 (inactive).

What about the log fold change Tl+ flux [12] of the same compound?
Its log fold change Tl+ flux is -0.00203 (inactive).

What about the log fold change Tl+ flux [13] of the same compound?
The log fold change Tl+ flux was 0.021 (inactive).

What about the log fold change Tl+ flux [14] of the same compound?
Its log fold change Tl+ flux is 0.00154 (inactive).

What about the log fold change Tl+ flux [15] of the same compound?
The log fold change Tl+ flux was 0.0289 (inactive).

And the log fold change Tl+ flux [16]?
The log fold change Tl+ flux was -0.0295 (inactive).

What about the log fold change Tl+ flux [17] of the same compound?
The log fold change Tl+ flux was 0.0089 (inactive).

What about the log fold change Tl+ flux [18] of the same compound?
The log fold change Tl+ flux was -0.0137 (inactive).

— PubChem BioAssay
